Measured values taken from the supplement of paper PMC10849652.
About 7,900 targets were measured; listed, in parts, are those with a hit and a random draw of the rest. About 0.6% of all pairs of compound and target were hits.

Assays:
Assay in all cases: log2 fold change, soluble protein after heating vs DMSO (PISA); higher = thermal stabilisation; K562 cells, 10 uM, 30 min; active = over 0.2 and 3.5 SD of the protein, either way, in both replicates (recomputed)
bafetinib = compound: Cc1ccc(NC(=O)c2ccc(CN3CC[C@H](N(C)C)C3)c(C(F)(F)F)c2)cc1Nc1nccc(-c2cncnc2)n1 [bafetinib]
Outline: (§1)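 Soluble protein was defined as the supernatant after 21,000xg for 90 min. It came from K562 cells at 2×10^6 cells/mL given 10 μM compound for 30 min, heated in aliquots for 3 min across 48°C-58°C, pooled, and extracted in PBS with 0.5% NP-40 at 4°C, and was quantified by TMTpro 16plex LC-MS/MS with equalised channel sums. Thermal stability against control samples, from duplicates, is reported as log2 fold change.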

[1] = compound: CS(=O)(=O)c1ccc(-c2cnc(N)c(C(=O)Nc3ccccc3)n2)cc1
Outline: as §1

crizotinib = compound: C[C@@H](Oc1cc(-c2cnn(C3CCNCC3)c2)cnc1N)c1c(Cl)ccc(F)c1Cl [crizotinib]
Outline: as §1

doramapimod = compound: Cc1ccc(-n2nc(C(C)(C)C)cc2NC(=O)Nc2ccc(OCCN3CCOCC3)c3ccccc23)cc1 [doramapimod]
Outline: as §1

ispinesib = compound: Cc1ccc(C(=O)N(CCCN)[C@@H](c2nc3cc(Cl)ccc3c(=O)n2Cc2ccccc2)C(C)C)cc1 [ispinesib]
Outline: as §1

nilotinib = compound: Cc1cn(-c2cc(NC(=O)c3ccc(C)c(Nc4nccc(-c5cccnc5)n4)c3)cc(C(F)(F)F)c2)cn1 [nilotinib]
Outline: as §1

[2] = compound: Cc1nc(Nc2n[nH]c3c2CN(C(=O)N[C@H](CN(C)C)c2ccccc2)C3(C)C)c2sccc2n1
Outline: as §1

[3] = compound: Cc1ncc(-c2ccnc(Nc3ccc(S(C)(=O)=O)cc3)n2)n1C(C)C
Outline: as §1

[4] = compound: Cn1cc(-c2ccc3nnc(C(F)(F)c4ccc5ncccc5c4)n3n2)cn1
Outline: as §1

mubritinib = compound: FC(F)(F)c1ccc(/C=C/c2nc(COc3ccc(CCCCn4ccnn4)cc3)co2)cc1 [mubritinib]
Outline: as §1

[5] = compound: C[C@@H]1COCCN1C2=NC(=NC(=C2)C3(CC3)S(=O)(=O)C)C4=C5C=CNC5=CC=C4
Outline: as §1

[6] = compound: C[C@H](C1=CC=C(C=C1)C(=O)NC2=C3C=CNC3=NC=C2)N
Outline: as §1

duvelisib = compound: C[C@H](Nc1ncnc2nc[nH]c12)c1cc2cccc(Cl)c2c(=O)n1-c1ccccc1 [duvelisib]
Outline: as §1

gandotinib = compound: Cc1cc(Nc2cc(CN3CCOCC3)c3nc(C)c(Cc4ccc(Cl)cc4F)n3n2)n[nH]1 [gandotinib]
Outline: as §1

tozasertib = compound: Cc1cc(Nc2cc(N3CCN(C)CC3)nc(Sc3ccc(NC(=O)C4CC4)cc3)n2)n[nH]1 [tozasertib]
Outline: as §1

[7] = compound: Cc1cc(SCc2sc(-c3ccc(C(F)(F)F)cc3)nc2C)ccc1OCC(=O)O
Outline: as §1

[8] = compound: Cc1cccc(CC(=O)N2CCc3c2ccc(-c2cn(C)c4ncnc(N)c24)c3F)n1
Outline: as §1

dasatinib = compound: Cc1nc(Nc2ncc(C(=O)Nc3c(C)cccc3Cl)s2)cc(N2CCN(CCO)CC2)n1 [dasatinib]
Outline: as §1

[9] = compound: Cn1cc(-c2ccc3c(c2)CCN3C(=O)Cc2cccc(C(F)(F)F)c2)c2c(N)ncnc21
Outline: as §1

tipifarnib = compound: Cn1cncc1[C@@](N)(c1ccc(Cl)cc1)c1ccc2c(c1)c(-c1cccc(Cl)c1)cc(=O)n2C [tipifarnib]
Outline: as §1

Measured: log2 fold change

ATP6V0A1 (UniProt Q93050)
inactive: bafetinib -0.078

ATXN7L3 isoform 2 (UniProt Q14CW9)
Chain of UniProt Q14CW9 (Q14CW9 whole entry, looked up): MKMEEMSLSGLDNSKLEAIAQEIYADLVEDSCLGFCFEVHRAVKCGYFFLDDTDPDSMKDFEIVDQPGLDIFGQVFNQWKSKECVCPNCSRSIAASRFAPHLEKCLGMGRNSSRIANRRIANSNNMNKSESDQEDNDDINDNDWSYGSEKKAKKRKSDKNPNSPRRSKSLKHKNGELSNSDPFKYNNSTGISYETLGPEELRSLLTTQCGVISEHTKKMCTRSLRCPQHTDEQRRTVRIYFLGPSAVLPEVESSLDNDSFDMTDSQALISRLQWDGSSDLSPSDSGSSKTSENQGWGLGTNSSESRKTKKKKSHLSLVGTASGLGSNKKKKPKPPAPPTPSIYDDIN
inactive: [1] 0.001 | crizotinib -0.043 | doramapimod 0.169 | ispinesib -0.007 | bafetinib -0.123 | nilotinib 0.024 | [2] 0.043 | [3] -0.054 | [4] 0.03 | mubritinib 0.086

ALDH9A1 (UniProt P49189)
Chain of UniProt P49189 (P49189 whole entry, looked up): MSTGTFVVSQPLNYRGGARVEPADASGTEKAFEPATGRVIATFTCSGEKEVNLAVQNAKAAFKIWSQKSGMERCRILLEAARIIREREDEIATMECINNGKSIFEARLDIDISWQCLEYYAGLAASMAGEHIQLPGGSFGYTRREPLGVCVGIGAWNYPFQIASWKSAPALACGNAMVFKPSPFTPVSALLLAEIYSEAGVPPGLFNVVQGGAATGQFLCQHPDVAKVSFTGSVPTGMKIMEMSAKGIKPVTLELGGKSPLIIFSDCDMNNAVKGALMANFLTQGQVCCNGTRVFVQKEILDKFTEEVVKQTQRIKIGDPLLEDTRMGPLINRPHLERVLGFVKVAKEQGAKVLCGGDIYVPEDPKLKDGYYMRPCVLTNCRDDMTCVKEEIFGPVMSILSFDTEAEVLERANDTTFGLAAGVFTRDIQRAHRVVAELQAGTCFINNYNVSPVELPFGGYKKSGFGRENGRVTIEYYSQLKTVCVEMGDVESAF
inactive: [1] 0.084 | [5] 0.061 | [6] -0.116 | duvelisib 0.002 | tozasertib -0.052 | [7] 0.045 | ispinesib -0.243 | bafetinib 0.023 | [8] 0.071 | nilotinib -0.08 | [2] -0.046 | dasatinib -0.105 | [3] 0.019 | [9] 0.047 | [4] 0.044 | tipifarnib 0.099 | mubritinib -0.015
active: gandotinib 0.356

ACSL6 isoform 1 (UniProt Q9UKU0)
inactive: [1] -0.055 | [5] 0.164 | duvelisib -0.068 | gandotinib -0.145 | tozasertib -0.052 | [7] 0.157 | ispinesib -0.198 | bafetinib 0.147 | [8] 0.057 | nilotinib -0.066 | [2] -0.066 | dasatinib 0.036 | [3] -0.025 | [4] 0.014 | mubritinib 0.015

ACVR1 (UniProt Q04771)
Chain of UniProt Q04771 (Q04771 whole entry, looked up): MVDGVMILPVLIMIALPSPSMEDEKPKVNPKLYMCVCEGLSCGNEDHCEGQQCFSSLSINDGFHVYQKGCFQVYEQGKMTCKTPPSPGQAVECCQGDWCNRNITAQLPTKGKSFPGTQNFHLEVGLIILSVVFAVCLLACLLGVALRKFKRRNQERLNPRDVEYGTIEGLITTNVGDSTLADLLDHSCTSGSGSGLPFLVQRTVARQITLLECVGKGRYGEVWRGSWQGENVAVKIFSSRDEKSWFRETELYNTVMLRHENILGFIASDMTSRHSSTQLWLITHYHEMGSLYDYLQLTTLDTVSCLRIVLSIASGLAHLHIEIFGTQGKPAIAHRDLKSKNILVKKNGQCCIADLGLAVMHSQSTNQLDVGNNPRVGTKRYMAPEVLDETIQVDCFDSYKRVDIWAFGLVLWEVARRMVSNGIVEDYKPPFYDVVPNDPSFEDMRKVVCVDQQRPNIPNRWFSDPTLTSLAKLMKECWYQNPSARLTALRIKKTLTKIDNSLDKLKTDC
active: [6] 0.642
inactive: [1] 0.38 | [5] 0.04 | duvelisib 0.074 | gandotinib 0.109 | tozasertib 0.014 | [7] -0.061 | [8] -0.068 | dasatinib 0.041 | [9] 0.029 | tipifarnib -0.006 | mubritinib -0.124

AIF1 (UniProt P55008)
inactive: [1] 0.008 | [5] 0.11 | ispinesib -0.317 | bafetinib 0.035 | [4] 0.153 | tipifarnib 0.051

BAIAP2 isoform 4 (UniProt Q9UQB8)
Chain of UniProt Q9UQB8 (Q9UQB8 whole entry, looked up): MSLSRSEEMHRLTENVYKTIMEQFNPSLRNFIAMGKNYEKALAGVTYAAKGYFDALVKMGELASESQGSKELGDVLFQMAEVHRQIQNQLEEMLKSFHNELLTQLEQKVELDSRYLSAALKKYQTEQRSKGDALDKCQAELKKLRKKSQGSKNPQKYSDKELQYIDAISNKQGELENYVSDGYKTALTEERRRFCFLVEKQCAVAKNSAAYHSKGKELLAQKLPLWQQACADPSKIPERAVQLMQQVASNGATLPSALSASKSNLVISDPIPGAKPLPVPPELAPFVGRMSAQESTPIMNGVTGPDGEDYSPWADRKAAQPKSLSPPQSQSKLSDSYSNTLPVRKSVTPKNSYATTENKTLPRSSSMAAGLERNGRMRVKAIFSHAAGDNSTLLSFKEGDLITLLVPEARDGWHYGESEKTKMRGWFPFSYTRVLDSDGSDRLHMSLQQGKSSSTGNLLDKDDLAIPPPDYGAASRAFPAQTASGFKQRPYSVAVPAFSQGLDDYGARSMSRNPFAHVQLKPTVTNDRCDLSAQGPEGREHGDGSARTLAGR
inactive: [1] -0.112 | [6] 0.29 | tozasertib 0.042 | [9] -0.018

BTBD6 (UniProt Q96KE9)
Chain of UniProt Q96KE9 (Q96KE9 whole entry, looked up): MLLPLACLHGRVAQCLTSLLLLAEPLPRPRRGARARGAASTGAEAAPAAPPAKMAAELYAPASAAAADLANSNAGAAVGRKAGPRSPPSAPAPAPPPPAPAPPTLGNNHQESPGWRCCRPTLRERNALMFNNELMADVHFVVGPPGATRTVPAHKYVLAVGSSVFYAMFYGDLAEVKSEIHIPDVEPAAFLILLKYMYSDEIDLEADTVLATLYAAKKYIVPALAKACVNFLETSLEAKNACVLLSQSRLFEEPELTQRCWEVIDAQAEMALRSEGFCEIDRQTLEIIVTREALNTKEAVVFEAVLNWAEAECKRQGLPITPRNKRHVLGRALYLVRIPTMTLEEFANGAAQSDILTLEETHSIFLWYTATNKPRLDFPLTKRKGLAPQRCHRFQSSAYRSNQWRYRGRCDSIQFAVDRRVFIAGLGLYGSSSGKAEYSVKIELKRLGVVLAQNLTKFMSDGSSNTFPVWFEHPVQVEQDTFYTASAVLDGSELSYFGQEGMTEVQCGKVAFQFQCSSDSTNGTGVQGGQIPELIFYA
inactive: [1] 0.117 | [5] 0.033 | [6] -0.308 | duvelisib 0.125 | gandotinib 0.64 | tozasertib -0.105 | [7] -0.061 | ispinesib 0.209 | bafetinib -0.007 | [8] 0.011 | nilotinib 0.277 | [2] -0.044 | dasatinib 0.008 | [3] -0.098 | [9] 0.239 | [4] -0.003 | tipifarnib -0.121 | mubritinib 0.153

AZI2 (UniProt Q9H6S1)
Chain of UniProt Q9H6S1 (Q9H6S1 whole entry, looked up): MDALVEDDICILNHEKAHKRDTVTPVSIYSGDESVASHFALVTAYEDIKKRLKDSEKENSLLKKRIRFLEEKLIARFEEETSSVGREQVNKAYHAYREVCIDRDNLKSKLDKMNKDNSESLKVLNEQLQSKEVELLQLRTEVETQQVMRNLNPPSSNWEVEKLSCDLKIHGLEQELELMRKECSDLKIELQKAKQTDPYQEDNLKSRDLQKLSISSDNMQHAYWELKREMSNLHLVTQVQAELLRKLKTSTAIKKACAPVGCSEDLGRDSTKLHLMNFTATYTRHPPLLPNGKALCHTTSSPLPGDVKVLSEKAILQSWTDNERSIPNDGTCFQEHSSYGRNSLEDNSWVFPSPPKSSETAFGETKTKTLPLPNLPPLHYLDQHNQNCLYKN
inactive: [1] 0.074 | tozasertib 0.329 | ispinesib -0.019 | bafetinib -0.049 | nilotinib 0.179 | [2] 0.481 | [3] 0.099 | [4] 0.105

ANGEL1 (UniProt Q9UNK9)
Chain of UniProt Q9UNK9 (Q9UNK9 whole entry, looked up): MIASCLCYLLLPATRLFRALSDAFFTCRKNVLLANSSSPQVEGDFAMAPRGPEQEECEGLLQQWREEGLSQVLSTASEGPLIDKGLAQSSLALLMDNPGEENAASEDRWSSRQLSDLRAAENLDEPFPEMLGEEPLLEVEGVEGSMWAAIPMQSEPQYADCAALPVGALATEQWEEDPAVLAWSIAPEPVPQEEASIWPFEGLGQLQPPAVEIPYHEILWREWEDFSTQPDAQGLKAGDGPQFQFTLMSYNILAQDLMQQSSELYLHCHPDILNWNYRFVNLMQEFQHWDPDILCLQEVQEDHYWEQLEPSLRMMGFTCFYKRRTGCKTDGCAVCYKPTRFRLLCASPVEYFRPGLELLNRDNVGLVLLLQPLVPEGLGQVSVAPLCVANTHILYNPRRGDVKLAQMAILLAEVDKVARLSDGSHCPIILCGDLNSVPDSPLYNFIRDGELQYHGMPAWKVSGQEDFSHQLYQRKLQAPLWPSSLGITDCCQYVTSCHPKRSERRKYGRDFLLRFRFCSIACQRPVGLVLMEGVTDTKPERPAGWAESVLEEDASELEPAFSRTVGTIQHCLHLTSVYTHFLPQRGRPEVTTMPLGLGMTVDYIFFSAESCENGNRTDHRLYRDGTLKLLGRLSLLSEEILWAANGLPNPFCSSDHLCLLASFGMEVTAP
inactive: crizotinib -0.058 | tozasertib -0.077 | doramapimod -0.028 | ispinesib 0.27 | bafetinib 0.015 | [4] -0.063

BRMS1 (UniProt Q9HCU9)
inactive: [5] -0.034 | duvelisib 0.049 | gandotinib -0.174 | tozasertib -0.094 | [7] -0.046 | [8] 0.029 | dasatinib 0.035 | mubritinib 0.179

ACTR3B (UniProt Q9P1U1)
inactive: crizotinib -0.005 | gandotinib 0.024 | tozasertib -0.02 | doramapimod 0.158 | ispinesib -0.069 | [8] 0.035 | nilotinib 0.036 | [2] -0.082 | [3] -0.001 | [4] -0.051 | tipifarnib 0.129

BAP18 isoform 3 (UniProt Q8IXM2)
Chain of UniProt Q8IXM2 (Q8IXM2 whole entry, looked up): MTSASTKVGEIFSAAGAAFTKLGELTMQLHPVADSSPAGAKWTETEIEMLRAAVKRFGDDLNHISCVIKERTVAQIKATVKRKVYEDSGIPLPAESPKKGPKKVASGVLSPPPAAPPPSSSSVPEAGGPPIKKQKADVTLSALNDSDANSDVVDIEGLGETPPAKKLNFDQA
inactive: gandotinib 0.147 | tozasertib 0.012 | [8] -0.182 | mubritinib 0.117

ARHGAP25 isoform 4 (UniProt P42331)
Chain of UniProt P42331 (P42331 whole entry, looked up): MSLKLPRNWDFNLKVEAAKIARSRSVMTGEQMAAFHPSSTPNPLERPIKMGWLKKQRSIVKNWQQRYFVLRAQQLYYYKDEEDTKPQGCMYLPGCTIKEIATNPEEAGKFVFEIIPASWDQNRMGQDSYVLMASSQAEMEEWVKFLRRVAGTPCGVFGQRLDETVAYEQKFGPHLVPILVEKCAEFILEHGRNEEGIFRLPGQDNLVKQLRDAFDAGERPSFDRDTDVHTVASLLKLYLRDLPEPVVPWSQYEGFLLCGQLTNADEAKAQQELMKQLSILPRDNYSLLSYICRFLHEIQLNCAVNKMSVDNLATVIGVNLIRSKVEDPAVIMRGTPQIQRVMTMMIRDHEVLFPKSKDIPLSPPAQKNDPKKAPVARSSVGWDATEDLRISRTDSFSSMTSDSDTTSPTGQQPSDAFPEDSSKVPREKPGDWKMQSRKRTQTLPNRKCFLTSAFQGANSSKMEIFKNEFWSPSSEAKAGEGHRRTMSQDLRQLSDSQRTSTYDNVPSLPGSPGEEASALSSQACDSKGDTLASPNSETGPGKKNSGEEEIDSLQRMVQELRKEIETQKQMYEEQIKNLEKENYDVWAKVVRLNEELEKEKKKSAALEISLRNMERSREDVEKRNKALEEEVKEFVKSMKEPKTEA
inactive: [5] -0.066 | [6] 0.309 | duvelisib -0.067 | gandotinib -0.056 | tozasertib 0.111 | [7] 0.299 | bafetinib -0.035 | [8] -0.089 | nilotinib 0.28 | [2] -0.276 | dasatinib -0.421 | [3] 0.078 | [9] -0.009 | mubritinib 0.266

BRAF, A0A2R8Y8E0
inactive: crizotinib 0.262 | tozasertib 0.248 | ispinesib -0.223 | nilotinib -0.419 | [2] 0.112 | [3] -0.236 | [4] 0.052 | mubritinib 0.113
active: doramapimod -0.757

AARSD1 (UniProt Q9BTE6)
inactive: crizotinib -0.036 | [6] 0.033 | duvelisib -0.258 | [7] 0.026 | doramapimod -0.096 | bafetinib 0.142 | nilotinib 0.029 | [2] -0.078 | dasatinib -0.606 | [3] -0.012 | [9] 0.121 | tipifarnib -0.19 | mubritinib 0.066

ATF1 (UniProt P18846)
inactive: [1] -0.004 | [5] 0.017 | [6] 0.073 | gandotinib 0.067 | tozasertib 0.113 | bafetinib -0.12 | [8] 0.018 | nilotinib 0.035 | [2] -0.09 | [3] 0.064 | [9] -0.006 | tipifarnib 0.06 | mubritinib 0.057

ALG14 (UniProt Q96F25)
Chain of UniProt Q96F25 (Q96F25 whole entry, looked up): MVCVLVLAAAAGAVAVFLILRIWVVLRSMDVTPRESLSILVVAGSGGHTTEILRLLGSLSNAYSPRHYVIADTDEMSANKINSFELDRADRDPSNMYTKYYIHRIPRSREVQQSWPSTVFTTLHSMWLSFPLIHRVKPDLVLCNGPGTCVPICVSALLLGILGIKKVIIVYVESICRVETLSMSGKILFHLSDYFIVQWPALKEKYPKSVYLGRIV
active: gandotinib -0.798 | [8] 0.461
inactive: crizotinib -0.034 | [5] -0.117 | [6] -0.042 | duvelisib 0.01 | tozasertib -0.134 | [7] -0.002 | doramapimod -0.038 | ispinesib -0.018 | bafetinib -0.092 | nilotinib 0.061 | [2] 0.026 | dasatinib 0.003 | [3] -0.033 | [9] 0.014 | [4] 0.126 | tipifarnib -0.214 | mubritinib 0.003

AURKA (UniProt O14965)
active: gandotinib 1.01 | [2] 0.699
inactive: [1] 0.198 | [5] -0.251 | [6] 0.066 | duvelisib -0.058 | [7] -0.013 | doramapimod 0.051 | ispinesib -0.107 | bafetinib 0.103 | [8] -0.113 | nilotinib -0.001 | dasatinib 0.365 | [3] 0.47 | [9] 0.073 | [4] -0.016 | tipifarnib -0.054 | mubritinib -0.078

ACTBL2 (UniProt Q562R1)
inactive: [1] -0.022 | [5] -0.005 | duvelisib -0.091 | gandotinib -0.828 | [7] -0.299 | ispinesib -0.307 | bafetinib 0.113 | [8] -0.124 | nilotinib 0.579 | [2] -0.067 | dasatinib 0.398 | [3] -0.051 | [4] 0.336 | tipifarnib 0.488 | mubritinib -0.267

ARRDC1 (UniProt Q8N5I2)
Chain of UniProt Q8N5I2 (Q8N5I2 whole entry, looked up): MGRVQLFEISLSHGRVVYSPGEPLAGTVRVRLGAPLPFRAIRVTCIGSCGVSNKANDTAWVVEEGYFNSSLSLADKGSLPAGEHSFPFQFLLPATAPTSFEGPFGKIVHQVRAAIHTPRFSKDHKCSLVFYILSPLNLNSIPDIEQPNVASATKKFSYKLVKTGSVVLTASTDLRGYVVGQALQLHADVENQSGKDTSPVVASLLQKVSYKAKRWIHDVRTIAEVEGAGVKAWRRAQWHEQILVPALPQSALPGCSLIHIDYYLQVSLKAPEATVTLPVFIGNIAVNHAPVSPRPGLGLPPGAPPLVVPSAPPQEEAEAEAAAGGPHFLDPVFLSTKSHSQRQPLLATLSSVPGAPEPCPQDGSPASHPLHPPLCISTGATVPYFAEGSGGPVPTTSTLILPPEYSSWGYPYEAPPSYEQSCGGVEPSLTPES
inactive: [1] 0.015 | [5] -0.097 | [6] 0.205 | duvelisib -0.263 | gandotinib 0.1 | tozasertib -0.075 | [7] -0.071 | ispinesib -0.082 | bafetinib 0.014 | [8] -0.035 | nilotinib -0.045 | [2] 0.065 | dasatinib -0.073 | [3] 0.079 | [9] 0 | [4] -0.087 | tipifarnib 0.011 | mubritinib -0.112
